Assay outcomes: PubChem BioAssay, National Center for Advancing Translational Sciences (NCATS)
This excerpt belongs to a sample that is enriched for hits.
LASV entry inh: blocks Lassa virus binding to or entry into cells. Lassa virus pseudotype entry inhibition, cell reporter. Potency, µM (series often up to 37.9 µM), actives largely listed as inhibitors. 1.2% of 300,000 active. AID 540256; calls by dose curve; tested in HEK293 cells; note: nearly all actives have a fitted effect of over 50% in size
AMA1 RON2 block: inhibitors of Plasmodium falciparum AMA1-RON2 interaction; Potency, µM (doses to about 58.2 µM), usual class: inhibitors; AlphaScreen AMA1-biotinylated RON2 peptide binding; 0.2% of 360,000 active; active = well fitted inhibition curve with a large enough effect; inconclusive = small, poorly fitted or top-dose-only effect; inactive = no such curve, though single readings can be large or run the other way; note: nearly all actives have a fitted effect of over 45% in size
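AMA1 (3D7) with his tag at 25 nM final met compounds first, then biotinylated RON2 peptide at 25 nM; detection used donor plus acceptor beads, 10 µg/mL apiece, read by AlphaScreen after 30 min at room temperature.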
Shiga inhibitor: Shiga toxin inhibition; 9.2% of 290,000 active; AID 2315; Vero cells, Shiga toxin protein synthesis inhibition reporter; inhibition, % at 38.7 µM; in the data active = inhibition mostly above about 28%, no sharp cut-off; inactive = mostly below about 43%
MARV entry inh: Marburg virus entry inhibition; Potency, µM (series often up to 37.8 µM), most hits filed as inhibitors; Marburg virus pseudotyped entry inhibition, cell reporter; 1.8% of 300,000 active; calls by dose curve; tested in HEK293 cells
Cycloheximide cs: counter-screen hit for Shiga toxin inhibitors, cycloheximide; cell reporter, cycloheximide protein synthesis inhibition counterscreen; 12% of 300,000 active; max response, %; in the data active = max response mostly above about 13%, no sharp cut-off; inactive = mostly below about 14%; note: read at 38.3 µM for the half of the compounds with a filed dose
Hits are given with their value; - = inactive; ? = inconclusive; . = no result shown; + = active, no number.

SMILES	LASV entry inh	AMA1 RON2 block	Shiga inhibitor	MARV entry inh	Cycloheximide cs
COC(=O)/C=C/COc1ccccc1[N+](=O)[O-]	-	-	107	-	43
CC(=O)c1ccc(N2CCN(CC(O)COC(c3ccccc3)c3ccccc3C)CC2)cc1 (centres undefined)	-	?	-	?	-
COc1ccc(C2=NOC(C(=O)NCc3ccc(F)cc3)C2)cc1OC (centres undefined)	0.82µM	-	-	?	-
COc1cc(/C=N/NC(=O)c2ccc(O)cc2)ccc1OCC(=O)Nc1cccc([N+](=O)[O-])c1	.	-	-	.	-
Cc1ccc2sc(N(Cc3cccnc3)C(=O)CCOc3ccccc3)nc2c1C	-	.	.	.	.
Cc1ccc(-n2c(SCC(=O)N3CCCCC3)nc(O)c(Cc3ccccc3)c2=O)cc1	.	-	-	.	-
Cc1cc(SCC(=O)NN)c2cc(Br)ccc2n1	?	-	-	-	-
N#CC1=C(N)Oc2cc(O)ccc2C1c1ccc2c(c1)OCO2 (centres undefined)	-	-	-	-	-
S=C(NCC1CCCO1)Nc1ccccc1 (centres undefined)	-	-	-	-	-
CC1CCN(C(=O)CN(c2ccc3c(c2)OCCO3)S(=O)(=O)c2ccccc2)CC1	-	-	54	?	36
CCc1c(-c2ccccc2)nc2ccccc2c1C(=O)NCc1ccc(C)cc1	-	.	.	.	.
Fc1c(F)c(F)c(N/N=C/c2c[nH]c3ccccc23)c(F)c1F	-	-	-	?	16
Nc1ccc(C(=O)N/N=C/c2c[nH]c3ccccc23)cc1	.	-	-	.	29
Cc1ccccc1CSCc1nc2ccccc2[nH]1	?	-	38.7	?	32.3
CN1CCC(=NNC(=O)C(=O)Nc2ccc(F)cc2)CC1	-	-	74	-	38
COc1cccc(-c2cc(C(=O)Nc3cc(C)on3)no2)c1	-	-	-	?	-
Fc1ccccc1-c1nc(-c2cnccc2C(F)(F)F)no1	-	-	-	-	15
CCC(=O)Nc1ccc(-c2nnc(-c3ccccc3)o2)cc1	?	-	-	?	18
CN1CCN(CC(=O)c2ccccc2F)CC1	?	-	-	-	-
COc1ccc(OC(C)C(=O)Nc2ccc([N+](=O)[O-])cc2)cc1 (centres undefined)	?	-	-	-	-
Cc1ccccc1NC(=NCCCN1CC1)Nc1ccccc1C	13µM	-	.	2.2µM	.
CCC(=O)c1ccc(N2CCCCCC2)c(F)c1	?	-	54.1	-	35.0
CC(=O)N1N=C(c2ccc(C)cc2)OC1c1ccc(C)cc1 (centres undefined)	-	-	-	-	22.2
O=C(C[C@@H]1C/C=C\C[C@H](Cc2ccc(F)cc2)C(=O)OC[C@H]2CCCN2C1=O)NCCO	.	-	.	.	.
O=C(O)c1cccc(Nc2nc(-c3cc4ccccc4oc3=O)cs2)c1	?	-	74	?	41
SMILES	LASV entry inh	AMA1 RON2 block	Shiga inhibitor	MARV entry inh	Cycloheximide cs
COc1ccccc1N1CCN(C(=O)c2cc3ccc4ccc(C)[nH]c4c3n2)CC1	-	.	.	.	.
CCC(=O)N1CCC1(C)C(=O)Nc1ccc(OC)c(OC)c1 (centres undefined)	.	-	.	.	.
O[C@@H]1CN=C2Sc3ccccc3N2C1	.	.	.	-	.
COc1ccc(NC(=O)c2cc(C(C)=O)n3ccccc23)cc1	-	.	.	.	.
CN1CCN(C(c2ccccc2)c2sc3nc(-c4ccco4)nn3c2O)CC1 (centres undefined)	-	.	.	.	.
C=CCNC(=O)C1CC(=O)N(c2ccc(OCc3ccc(F)cc3)cc2)C1 (centres undefined)	.	-	72	.	47
COc1cc(OC)cc(C(=O)Nc2ccc(-n3cnnn3)c(C)c2)c1	-	-	29.6	-	22.0
Cc1ccc(NC(=O)COC(=O)CNC(=O)c2ccco2)cc1	-	-	-	-	-
Nn1c(Nc2ccccc2)nc2ccccc2c1=O	-	-	-	-	-
O=C(NCc1ccco1)c1cccc(-c2nnc(-c3ccccc3)o2)c1	?	-	49	?	22
Cc1cc(C)c2nc(NC(=O)c3cc(C)on3)sc2c1	-	-	-	-	22
CN(C)/[N+]([O-])=N/Oc1cc(ON=[N+]([O-])N2CCN(c3ncccn3)CC2)c([N+](=O)[O-])cc1[N+](=O)[O-]	.	.	-	.	-
CC(C)(C)c1ccc(C(=O)NC(=S)NCc2cccnc2)cc1	?	-	+	?	45
CCOc1ccc(NC(=O)Nc2cc(C)ccc2F)cc1	-	-	54	-	34
COc1cccc(-c2ccc(SCc3ccccn3)nn2)c1	?	-	77	?	42
Cc1ccnc(N/N=C/c2ccco2)n1	?	-	-	?	41
